Assay outcomes (PubChem)
The list is not random: actives were taken first. Their share in the collection is about 4.7%.
proKLK7 act: proKLK7 zymogen activators, primary screen, biochemical, fluorescence intensity. purified proKLK7, EDANS-DABCYL substrate fluorescence; 100% is mature enzyme control, 0% vehicle. activation, % at 7 µM. 370,000 tested, 0.9% active;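 active means activation above the mean of all tested compounds plus 3 SD, computed per campaign excluding outliers beyond control limits, cut at about 13% in these data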
Target sequence (P49862 whole entry, looked up): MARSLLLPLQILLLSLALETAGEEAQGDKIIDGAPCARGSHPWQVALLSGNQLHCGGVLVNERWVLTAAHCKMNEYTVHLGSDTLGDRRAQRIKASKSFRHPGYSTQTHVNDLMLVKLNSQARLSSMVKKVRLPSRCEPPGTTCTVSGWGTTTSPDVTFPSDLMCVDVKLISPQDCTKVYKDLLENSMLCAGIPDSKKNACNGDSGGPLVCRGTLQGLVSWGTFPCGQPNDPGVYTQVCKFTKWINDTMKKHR
Pemphigus Ab inh: inhibitors of pemphigus antibody binding to DSG3, primary screen, biochemical, bead-based, flow cytometry, scFv-GFP. Desmoglein-3 (Homo sapiens), P32926. DSG3-coupled beads, scFv-anti-DSG3-GFP binding; hits give low values. binding (percent of control), % at 10 µM. 310,000 tested, 0.48% active. AID 588358, 2011;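 active means binding more than 3 SD below its plate's average and above zero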;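 further: hits lower antibody fragment binding to DSG3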
rCAG binder: binders of r(CAG) RNA repeats, primary screen, biochemical, fluorescence. r(CAG) RNA repeat, TO-PRO-1 dye displacement fluorescence. inhibition, % at 3 µM. 370,000 tested, 1.3% active;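 active means inhibition above the plate cutoff, the mean of all test compounds on that plate plus 3 SD, cut at about 35% in these data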;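 further: 0% = DMSO alone and 100% = 100 µM mitoxantrone as full dye displacement; higher means more dye released from RNA so lower well fluorescence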
ADAM17 inh: ADAM17 inhibitors, primary screen, biochemical, QFRET; inhibition, % at 6.95 µM; 370,000 tested, 0.83% active; recombinant ADAM17, EDANS/DABCYL FRET peptide cleavage;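 active means inhibition above the mean of compounds lying between control limits plus 3 SD, set per campaign, cut at about 8.5% in these data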;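 further: 0% = DMSO-only wells as the low control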
MPTP block: mitochondrial permeability transition pore inhibitors, primary screen, biochemical, isolated mouse mitochondria, absorbance; Ca2+ swelling absorbance, 30 min; inhibition, % at 10 µM; 360,000 tested, 1.4% active; AID 602449, 2012;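 active means inhibition of 50% or more, scaled per plate between neutral and stimulator controls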;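 further: 0% = DMSO wells given calcium and 100% = 1 mM EGTA wells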
ADAM10 inh: human ADAM10 inhibitors, primary screen, biochemical, QFRET, HTS; Disintegrin and metalloproteinase domain-containing protein 10 (Homo sapiens), O14672; AID 720582, 2013; recombinant ADAM10, EDANS/DABCYL FRET peptide cleavage, 3 h; inhibition, % at 7 µM; 370,000 tested, 0.62% active;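 active means inhibition above a per-campaign cutoff equal to the mean of compounds falling between control-based bounds plus 3 SD, cut at about 20% in these data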;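 further: 0% = DMSO wells while the 100% control is not disclosed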
proKLK7 act conf: proKLK7 zymogen activators, confirmation, biochemical, fluorescence intensity, triplicate. shares compounds with proKLK7 act. purified proKLK7, EDANS-DABCYL substrate fluorescence; scaled: vehicle 0, mature enzyme 100. activation, % at 7 µM. 3,200 tested, 68% active;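 active means activation, as change over the incubation, above the mean of all tested compounds plus 3 SD, cut at about 13% in these data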
EDANS-DABCYL int: EDANS-DABCYL substrate optical interference, artefact control for kallikrein-7 zymogen activator project, biochemical, fluorescence intensity, high throughput. shares compounds with proKLK7 act. no enzyme, 4 h; solvent 0%, active enzyme control 100%. activation, % at 7 µM. 3,200 tested, 80% active. AID 686952, 2013;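 active means activation above the all-compound mean plus 3 SD, ignoring values outside control-based bounds, cut at about 4.8% in these data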;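 further: value is the 4 h activation minus the activation read at time zero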
K7 EDANS ctr: EDANS fluorescence interference in dose response, no enzyme. shares compounds with proKLK7 act. EDANS-DABCYL peptide fluorescence interference. EC50, µM. 250 tested, 20% active;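 active means compounds that raise the fluorescence signal in this interference counterscreen, with EC50 at or below 10 µM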;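 further: intact quenched peptide substrate alone read at 355 nm excitation and 520 nm emission; signal is fluorescence gain from T0 to T4 after four hours at room temperature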
* hit, by the source's call; i = inactive; / = no result given.

SMILES | proKLK7 act | Pemphigus Ab inh | rCAG binder | ADAM17 inh | MPTP block | ADAM10 inh | proKLK7 act conf | EDANS-DABCYL int | others
CCCNC(=O)COC(=O)c1cc(-c2ccc(OC)cc2)nc2ccccc12 | 52* | 102 | 3 | -145 | -2 | -384 | -71 | -60
O=c1c2ccccc2c(/C=N/c2n[nH]c(CCCO)n2)c(O)n1-c1ccccc1Cl | 27* | 108 | 2 | -245 | 0 | i | 5 | 5.8*
C=CCOc1c2ccc(C(=O)NCc3ccccc3OC)cc2nn1C | 14* | 100 | 20 | -74 | 0 | -233 | 11 | 15*
Nc1nc(N)c2c(ccc3nccc32)[nH]1 | 195* | 112 | 8 | i | -2 | i | 76* | 81*
CCn1c(/C=C/c2cc[n+](C)cc2)nc2ccccc21 | 57* | 124 | -12 | -127 | 1 | -332 | 59* | 62*
O=C(O)COc1ccccc1/C=C1\SC(=S)N(/N=C/c2ccccc2O)C1=O | -1 | 119 | 11 | -2 | 1 | -5 | / | /
S=C(c1cccs1)N1CCN(c2ccccc2)CC1 | 0 | 100 | 0 | -2 | 0 | 3 | / | /
CCN=C1S/C(=C/c2cc(C)n(-c3ccc(Cl)cc3F)c2C)C(=O)N1CC | / | / | / | -9 | / | -11 | / | /
COCc1cc(N2CCN(C(=O)OC(C)(C)C)C[C@H]2C)ccc1N1C[C@@H](C)O[C@@H](C)C1 | 1 | / | 2 | -1 | / | -6 | / | /
O=C(O)c1ccc(N/N=C/c2ccc(C(F)(F)F)cc2)cc1 | 0 | 116 | 19 | -1 | -4 | -9 | / | /
Cc1nn(-c2ccc(C(=O)O)cc2)c2c1C(=O)CC(C)(C)C2 | 0 | 97 | 4 | 1 | 2 | 13 | / | /
Cc1ccc(C(=O)NCCN2C(=O)C3C4C=CC(C4)C3C2=O)cc1 (stereo not given) | 1 | / | 0 | -1 | / | 2 | / | /
CC1Oc2ccc(C#N)cc2N(Cc2ccc(F)cc2)C1=O (stereo not given) | / | / | / | / | 1 | / | / | /
COc1ccc(C(=O)OCC(=O)c2c[nH]c3ccccc23)cc1OC | 0 | 145 | 5 | -7 | -1 | -6 | / | /
CCn1cc(C2C(C(=O)Nc3cc(C)ccn3)=C(C)NC3=C2C(=O)CC(C)(C)C3)c(C)n1 (stereo not given) | 20* | 113 | -3 | -214 | 6 | i | 8 | 15*
CCN(CC)c1ccc2c(C)cc(=O)oc2c1 | 27* | 102 | 0 | i | -1 | i | 17* | 26*
CCOC(=O)CC(=O)CSc1nc(C)cc(-c2cccnc2)c1C#N | 35* | 104 | 2 | -9 | 0 | -24 | 98* | 72* | K7 EDANS ctr=5.5*
O=C(c1cc(-c2ccco2)nc2ccccc12)N1CCCC(C(F)(F)F)C1 (stereo not given) | 48* | 95 | 10 | i | 1 | i | 66* | 67*
CC(=O)NC(CCS(C)(=O)=O)C(=O)Nc1cc(Cl)ccc1Cl (stereo not given) | 0 | 88 | 1 | -5 | -2 | -11 | / | /
O=c1oc2cc(O)ccc2c2oc3cc(O)ccc3c12 | 72* | 100 | 4 | i | 0 | i | 62* | 72*
COC(=O)C1=CNC=C(C(=O)OC)C1c1ccccc1Cl | 66* | 98 | -1 | i | -1 | i | 65* | 75*
CCCCN1C(=O)C(CC(=O)NC2CCCCC2)CC(C(=O)N2CCCCCC2)=C1C (stereo not given) | 0 | / | -3 | -5 | 0 | -5 | / | /
COc1ccccc1C1C2=C(CC(C)(C)CC2=O)Nc2nnnn21 (stereo not given) | 15* | 96 | 1 | -7 | -1 | -28 | 22* | 20*
O=c1[nH]c(NCCCO)nc2c1C1(CCCC1)Cc1ccccc1-2 | 13* | 88 | -1 | i | 4 | i | -43 | -53
CN1CCN(C(=O)c2ccc(-c3cccs3)s2)CC1 | 32* | 95 | -2 | -303 | 2 | i | 6 | 5.3*
SMILES | proKLK7 act | Pemphigus Ab inh | rCAG binder | ADAM17 inh | MPTP block | ADAM10 inh | proKLK7 act conf | EDANS-DABCYL int | others
CN(CCOC(=O)CSc1ccccc1)C1CN(Cc2cn(Cc3ccccc3F)nn2)S(=O)(=O)C1 (stereo not given) | 0 | / | -2 | -2 | / | 2 | / | /
COc1cc(/C=N/NC(=O)c2c(C)nc3ccc(Cl)cn23)cc(OC)c1OC | 36* | 108 | -6 | -40 | 0 | -106 | 19* | 14* | K7 EDANS ctr=i
Cc1cc(C)c(/C=C(\C#N)S(=O)(=O)c2ccccc2)[nH]1 | -2 | 111 | -3 | 2 | 2 | 4 | / | /
COc1ccc(/C=C/C(=O)c2cc(F)ccc2OC(=O)c2ccc(OC)c(OC)c2)cc1OC | 1 | 79 | -2 | -1 | 2 | 4 | / | /
Cc1cccc(Nc2nnc(SCC(=O)c3ccc(O)cc3O)s2)c1 | 0 | 108 | 24 | 4 | 1 | 19 | / | /
CCc1cc(C(=O)OC)c(NC(=O)CC2NCCNC2=O)s1 (stereo not given) | 0 | 100 | -1 | -2 | 1 | 1 | / | /
Cn1c(/C(C#N)=C/Nc2ccccn2)nc2ccccc21 | 55* | 102 | 2 | -39 | -1 | -112 | 183* | 183*
CCNC(=O)Nc1ccc2c(c1)c(=O)n(C)n2Cc1ccc(Cl)cc1 | 28* | / | 2 | i | 0 | i | 16* | 26*
COc1ccc(CCNC(=O)c2cc(C)oc2C)cc1 | 1 | 122 | -3 | -5 | 0 | -6 | / | /
COC(=O)C1=C(C)N(Cc2cccc(C(F)(F)F)c2)C(=NCc2cccc(C(F)(F)F)c2)NC1c1ccc(Cl)cc1 (stereo not given) | 0 | / | 3 | 0 | / | -3 | / | /
O=C(CN1CCOCC1)Nc1cccc(C(F)(F)F)c1 | 1 | / | -2 | 1 | 0 | 2 | / | /
COc1ccc(-c2c(C)c3ccc(O)cc3oc2=O)cc1 | 82* | 111 | 6 | i | 1 | i | 73* | 83*
COC(=O)[C@]12C[C@H](CC(=O)N3CCC(c4ccccc4)CC3)C(=O)N(Cc3ccc4c(c3)OCO4)C1=C[C@H](C(C)(C)C)O[C@@H]2C | 1 | / | 11 | 2 | / | 5 | / | /
